Test results reported in PubChem BioAssay (NCI).
This is part of a sample that, as a whole, favours compounds with a hit. Of some 79,000 tested, about 15% had one in any assay. Rule as the data show it: active = growth inhibition above about 70%; inactive = the rest.

Assays:
[1] = NCI Yeast Anticancer Drug Screen. Data for the rad50 strain (AID 155);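 also: 0% = growth of vehicle-only cultures of the same strain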; details: S. cerevisiae rad50 strain growth inhibition; at 50.0 µM; hits give high values
Method in brief: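 DNA repair mutant yeast, compound exposure, growth read-out; inhibition is taken relative to vehicle.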

[2] = NCI Yeast Anticancer Drug Screen. Data for the mec2-1 strain (AID 157); details: S. cerevisiae mec2-1 strain, at 50.0 µM, hits give high values
Method in brief: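 Strain: mec2-1 (DNA repair/cell cycle alteration). Compound exposure, then growth measured; inhibition expressed relative to vehicle.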

[3] = NCI Yeast Anticancer Drug Screen. Data for the sgs1 mgt1 strain (AID 161);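 also: 0% = growth of cultures given vehicle only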; details: S. cerevisiae sgs1 mgt1 strain, at 50.0 µM, hits give high values
Method in brief: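 Inhibition of yeast growth, normalised to vehicle-treated controls, is reported for a strain bearing genetic alterations in DNA damage repair.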

[4] = NCI Yeast Anticancer Drug Screen. Data for the cln2 rad14 strain (AID 165);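 also: 0% = growth equal to vehicle treated cultures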; details: S. cerevisiae cln2 rad14 strain, at 50.0 µM, hits give high values
Method in brief: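 Compounds are applied to the cln2 rad14 yeast strain, and growth is then compared with that of vehicle-treated cultures to give inhibition.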

[5] = NCI Yeast Anticancer Drug Screen. Data for the bub3 strain (AID 167); details: S. cerevisiae bub3 mutant strain, at 50.0 µM, hits give high values
Method in brief: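 In this screen, a yeast mutant lacking normal mitotic checkpoint function is challenged with compound. Relative growth versus vehicle gives the inhibition value.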

[6] = NCI Yeast Anticancer Drug Screen. Data for the mlh1 rad18 strain (AID 175); details: S. cerevisiae mlh1 rad18 strain growth inhibition; at 50.0 µM; hits give high values
Method in brief: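 Read-out is yeast growth inhibition, calculated against vehicle-only controls. The compound was applied to a strain engineered with DNA damage repair alterations.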

Measured: growth inhibition

CCOC(=O)[C@H]1CSC[C@@H](C(=O)OC)N1
inactive: [1] -13.6% | [2] -4.7% | [3] -10.6% | [4] 4.45% | [5] 5.15% | [6] -4.9%

CC(=O)COC(C)=O
inactive: [1] 40.2% | [2] -15.6% | [3] 4.85% | [4] -5% | [5] 2.6% | [6] 12.6%

COc1cc(OC)nc(NS(=O)(=O)c2ccc(N)cc2)n1
inactive: [1] 6% | [2] -3.8% | [3] 20.9% | [4] 19.6% | [5] 10.3% | [6] 6.65%

C/C(=N/OC1=CC(=O)CC(C)(C)C1)c1ccccc1
inactive: [1] 1.8% | [2] 0.8% | [3] 0.3% | [4] -52.9% | [5] 24.1% | [6] 0.6%

O=C(c1ccc2c(c1)C(=O)OC2=O)c1ccc2c(c1)C(=O)OC2=O
inactive: [1] -22.5% | [2] -39.9% | [3] -17.8% | [4] 6.1% | [5] -27.8% | [6] -29.7%

CCCCCCCCCCCCCCCCCCCCCCBr
inactive: [1] 4.95% | [2] 4.8% | [3] 16.8% | [4] 21.4% | [5] -2.75% | [6] 14.3%

CCN(CC)CCN(C)CCN(CC)CC
inactive: [1] 14.1% | [2] 1.7% | [3] 18.6% | [4] 9.8% | [5] 38.7% | [6] 17.6%

CCOC(=O)c1ccc(-c2cccs2)[nH]1
inactive: [1] -35.3% | [2] -1.25% | [3] 3.95% | [4] -1.25% | [5] 27% | [6] -11.9%

C=CCC1=C(C)C(O)CC1=O (stereo unspecified)
inactive: [1] -21.9% | [2] -13.7% | [3] -0.75% | [4] -15.7% | [5] 0.7% | [6] -41.6%

CCCCn1c(=O)c2c(ncn2C)n(C)c1=O
inactive: [1] 16.8% | [2] 16.6% | [3] 9.75% | [4] -9.25% | [5] -2.45% | [6] 6.2%

Cc1cccc(C(=O)NN)c1O
inactive: [1] -1.7% | [2] -14.7% | [3] -6.25% | [4] 5.7% | [5] 23.9% | [6] 22.2%

NC(C(=O)O)C1C=CCCC1 (stereo unspecified)
inactive: [1] -25.4% | [2] -3.4% | [3] -30.8% | [4] -57.3% | [5] -27.2% | [6] 6.85%

Nc1nc(Cl)nc(Cl)n1
inactive: [1] -53.7% | [2] -59.5% | [3] -33% | [4] 3.75% | [5] -52.4% | [6] -12.2%

CCCCCC(O)C(C)C (stereo unspecified)
inactive: [1] 1.5% | [2] -2.55% | [3] -8.65% | [4] -36.8% | [5] 15.7% | [6] 6.8%

CCCCCCCCCCCCCCCCCCOCCCCCCCCCCCC
inactive: [1] -34.8% | [2] -15.6% | [3] -20% | [4] -64% | [5] 5.05% | [6] -17.1%

C[n+]1ccccc1C#N
inactive: [1] -17.2% | [2] -32.1% | [3] 0.55% | [4] 11.9% | [5] -43.4% | [6] -4.2%

CCOC(=O)C/C(C)=N/NS(=O)(=O)c1ccc(NC(C)=O)cc1
inactive: [1] -7.6% | [2] -19.6% | [3] 8.25% | [4] -9.3% | [5] -27.3% | [6] -24.8%

NC1=C(O)/C(=N/NS(=O)(=O)c2ccccc2)C(c2cccc(Cl)c2)O1 (stereo unspecified)
inactive: [1] 30.4% | [2] 23.4% | [3] 48.5% | [4] 13.8% | [5] 11.7% | [6] 21.7%

Cc1ccc(NC(=S)NC(=O)c2ccccc2)cc1
inactive: [1] 10.9% | [2] 4.95% | [3] 8.7% | [4] -55.7% | [5] 3.3% | [6] 24.4%

COCN1COCN(C)C1=O
inactive: [1] 8.5% | [2] 7.3% | [3] -1.55% | [4] 11.6% | [5] 23.9% | [6] 9.1%

CNNC(=NS(=O)(=O)c1cc(C#N)c(NNC)cc1S)NNC
inactive: [1] 6.05% | [2] -3.95% | [3] -11.3% | [4] -36.5% | [5] -8.45% | [6] 12.3%
